# PubChem BioAssay AID686978 (National Center for Advancing Translational Sciences (NCATS), 2013)
# The whole screen tested about 420,000 compounds, of which about 64,000 (15%) were called active. About 27% were inconclusive and are not listed. These entries were drawn from the full list. Values without a mark were called inactive. The call rests on the fitted dose curve; in most records, active means well fitted inhibition curve with a large enough effect; inconclusive means small, poorly fitted or top-dose-only effect; inactive means flat fitted curve, though single readings scatter.
# Assay: qHTS for Inhibitors of human tyrosyl-DNA phosphodiesterase 1 (TDP1): qHTS in cells in absence of CPT; further: nearly all actives have a fitted effect of over 55% in size
# Conditions: DT40 Tdp1-/- hTDP1 cells, no CPT, ATP luminescence, 48 h; activity change, negative = growth inhibition: at 46.2 µM (top of the series)
# In short: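 DT40 Tdp1-/-;hTDP1 cells, no CPT (DMSO vehicle only), 400 cells/well; compounds pin-transferred; ≥48 hr, 37 °C; CellTiter-Glo 30 min RT dark, luminescence read.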
# On the % scale 0 is the no-effect control and ±100 the full control effect; potency means the concentration at half of the fitted maximal effect.
Structure (SMILES),"activity change, negative = growth inhibition",Potency
O=C(COC(=O)c1cnccn1)Nc1cccc2ccccc12,-7.74%,
Cc1nc2ccccc2c(C)c1C(=O)c1ccc(F)cc1,-6.13%,
Clc1ccc(-c2cc(C3CCNCC3)[nH]n2)c(Cl)c1,,20.6 µM (active)
Cc1ccc2c(c1)c1ncnc(N3CCc4ccccc4C3)c1n2C,,20.6 µM (active)
CCOc1ccccc1N=C1NC(=O)CS1,-4.09%,
COc1cc2c(cc1OC)C(Nc1ccc(S(N)(=O)=O)cc1)=NC(C)(C)C2,-1.6%,
C#CCO[C@@H]1C[C@H](n2cnc3c(=O)[nH]c(NC(=O)C(C)C)nc32)O[C@@H]1CO,3.17%,
Cc1ccc(CNS(=O)(=O)c2ccc(-c3cc(C(F)(F)F)on3)s2)cc1,-19.5%,
COc1ccc(Cn2c(=O)oc3ccccc32)cc1,-21.5%,
COc1ccc(-c2nnc(SCc3cccnc3)o2)cc1,-15.2%,
CCOc1cccc(NC(=O)CC#N)c1,-6.7%,
O=c1oc2ccccc2c(=O)c2ccccc12,-0.558%,
COC(=O)CSc1nc2ccccc2c(=O)n1Cc1ccccc1,-18.6%,
CCCCNC(=O)CCn1nc(-c2ccc(Cl)cc2)ccc1=O,-2.25%,
Clc1ccc(-c2ncc3ccccn23)c(Cl)c1,-10.1%,
O=C(Cc1cccc2ccccc12)NCCC1=CCCCC1,,29.1 µM (active)
CCCSc1nc2sc3c(c2c(=O)n1-c1ccc(OC)cc1)CCN(C)C3,,14.6 µM (active)
c1c2c(cc3sc(N4CCCCC4)nc13)OCCO2,-22.8%,
COC(=O)C1=NNC2(c3ccc(C)cc3)C(=O)N(c3cccc(C)c3C)C(=O)C12 (stereo not drawn),0.864%,
CCOC(=O)C1CCN(C(c2cc3cc(C)cc(C)c3[nH]c2=O)c2nnnn2C2CCCCC2)CC1 (stereo not drawn),-8.63%,
Cn1c(=O)cc(SCC(=O)N2CCCC2)c2cc(Cl)ccc21,-14.8%,
CC(=O)NC(C)(C)C1CC=C(C)/C(=N\O)C1 (stereo not drawn),7.54%,
Cc1cccc2cc3c(N)c(C(=O)N4CCCc5ccccc54)sc3nc12,,2.59 µM (active)
CCOc1ccc(OCc2ccc(C(=O)N(C)c3ccccc3)o2)cc1,,14.6 µM (active)
CCn1cc(CN2CCC(n3nccc3NC(=O)CCCc3ccccc3)CC2)c(C)n1,6.6%,
CCOc1cc(CN2CCN(C(=O)CC(C)C)CC2)ccc1OC,-28.3%,
CCOC(=O)c1c(/N=C/C2C(=O)CC(C)(C)CC2=O)sc(C)c1C,-3.59%,

Structure (SMILES),"activity change, negative = growth inhibition",Potency
Cc1ccc(C(NC(=O)N2CCCC2)C(Cl)(Cl)Cl)cc1F (stereo not drawn),,20.6 µM (active)
CCOC(=O)[C@]12CCCC=C1N(Cc1cccc3ccccc13)C(=O)[C@H](CC(=O)NCC13CC4CC(CC(C4)C1)C3)C2,,23.1 µM (active)
CCc1ccc(-c2cc3c(=O)n(CC(=O)NCCCN4CCN(Cc5ccccc5)CC4)nc(C)n3n2)cc1,,16.4 µM (active)
CC(=O)Nc1c(-c2ccc(C)cc2)nc2ccc(Cl)cn12,17.1%,
CC1=C(C(=O)Nc2ccccc2)C(c2cccs2)C(C#N)=C(SCC#N)N1 (stereo not drawn),,7.31 µM (active)
COC(=O)Cc1c(O)ccn(Cc2cccc(C(F)(F)F)c2)c1=O,-26%,
CN(C)C(CNC(=O)CCCOc1ccccc1)c1ccco1 (stereo not drawn),1.99%,
CC(NC(=O)Cn1cc(C(F)(F)F)cc(Cl)c1=O)c1ccccc1 (stereo not drawn),-20.3%,
CNCC(O)c1ccc(O)c(O)c1 (stereo not drawn),-15.9%,
CN(CCCNC(=O)CN1C(=O)CC(C)(C)S(=O)(=O)c2ccccc21)C1CCCCC1,-1.88%,
Cn1c(SCc2ccc(F)cc2)nnc1-c1ccncc1,6.54%,
Cc1cc(C)cc(NC(=O)CCCc2nc(-c3ccccc3Cl)no2)c1,-11.2%,
CCOC(=O)N1CCN(C(=O)c2ccccc2N(Cc2ccccc2)S(=O)(=O)c2ccc(OC)cc2)CC1,,3.26 µM (active)
CC(C)(C)C(=O)CCN1C(=O)C2(OCCO2)c2ccccc21,-3.5%,
O=C(NCC(=O)N1CCCCCCC1)c1ccccc1Cl,12.3%,
CNC(=S)N/N=C/c1ccc(N2CCOCC2)s1,,3.26 µM (active)
COc1ccc(CN2CCCC(CNC(=O)c3ccc(F)cc3)C2)cc1OC (stereo not drawn),-13.6%,
COC(=O)c1ccccc1Oc1c(F)c(F)nc(N2CCOCC2)c1F,-5.44%,
COc1ccc(N(CCC#N)S(=O)(=O)c2ccc(Cl)cc2)cc1,-15.6%,
CN(CC(=O)Nc1ccccc1Cl)C(=O)c1ccccc1SCC(=O)N1CCCC1,-16.5%,
CCC(NC(=O)C1CCCC1)c1ccc(C)cc1 (stereo not drawn),-3.25%,
O=C(OCCO)c1cc(Cl)c(C(=O)OCCO)cc1Cl,-2.72%,
CCOC(=O)/C(C#N)=C\c1c(C)cc(C)c(COC(C)=O)c1C,-11.1%,
Cc1sc2ccccc2c1CNC[C@H]1O[C@@H](n2ccc(=O)[nH]c2=O)[C@H](O)[C@@H]1O,1.3%,
O=C(CSc1nnc(-c2ccncc2)o1)NCc1ccc(Cl)cc1,-3.3%,
O=C(OCC1OC(Oc2ccc(O)cc2)C(O)C(O)C1O)c1ccccc1 (stereo not drawn),-2.28%,
